According to ChEMBL document CHEMBL1157539, “Thousands of chemical starting points for antimalarial lead identification” (Nature, 2010):

Columns and labels:
Type in all cases: functional
[1] = tested on: Plasmodium falciparum; experiment: GSK_TCMDC: Inhibition of Plasmodium falciparum 3D7 in whole red blood cells, using parasite LDH activity as an index of growth. Test compounds present at 2uM
[2] = tested on: Plasmodium falciparum; experiment: GSK_TCMDC: Inhibition of Plasmodium falciparum Dd2 in whole red blood cells, using parasite LDH activity as an index of growth. Test compounds present at 2uM
[3] = tested on: HepG2; experiment: GSK_TCMDC: Percent inhibition of human HepG2 cell line. Test compounds present at 10uM.

COc1cccc(-c2ccc(NC(=O)C3CCCN(Cc4cccc(OC)c4O)C3)cc2)c1 (stereo not given)
Inhibition [1]: 98%
Inhibition [2]: 78%
Inhibition [3]: 13%

O=C(Nc1ccc2c(c1)OCO2)c1cc(-c2cccnc2)cnc1NCc1ccc2c(c1)OCO2
Inhibition [1]: 87%
Inhibition [2]: 1%
Inhibition [3]: 2%

CC(Cc1ccc(OCCCCOc2ccccc2)cc1)NCCc1ccc(Oc2ccccc2)cc1 (stereo not given)
Inhibition [1]: 89%
Inhibition [2]: 95%
Inhibition [3]: 99%

Nc1ccn([C@@H]2O[C@H](COC(c3ccccc3)(c3ccccc3)c3ccccc3)[C@@H](O)[C@@H]2O)c(=O)n1
Inhibition [1]: 93%
Inhibition [2]: 2%
Inhibition [3]: 26%

Oc1cc(NCCCNC2CCc3c(Cl)cc(Cl)cc32)nc2ccccc12 (stereo not given)
Inhibition [1]: 100%
Inhibition [2]: 29%
Inhibition [3]: 3%

CCCCCCCCCn1c(NCc2cc(Cl)ccc2O)nc2ccccc21
Inhibition [1]: 97%
Inhibition [2]: 92%
Inhibition [3]: 13%

CC1CN(c2ccc(NC(=O)c3ccc(F)cc3)cc2)CCN1Cc1cccc(F)c1.O=C(O)C(F)(F)F (stereo not given)
Inhibition [1]: 81%
Inhibition [2]: 76%
Inhibition [3]: 11%

CC(Cc1ccc(OCCN2CCN(c3ccccc3)CC2)cc1)NCC(O)c1cccc(Cl)c1F.Cl (stereo not given)
Inhibition [1]: 92%
Inhibition [2]: 56%
Inhibition [3]: 40%

Cc1cc(CNCCCCCNCc2cccc([N+](=O)[O-])c2)ccc1O
Inhibition [1]: 98%
Inhibition [2]: 0%
Inhibition [3]: 14%

CCCN(CCCCNC(=O)c1ccc(-c2cccnc2)cc1)C1CCc2c(O)cccc2C1.Cl (stereo not given)
Inhibition [1]: 87%
Inhibition [2]: 16%
Inhibition [3]: 0%

Br.CC1(C)NC(N)=NC(=N)N1OCCCOc1c(Cl)cc(Cl)cc1Cl
Inhibition [1]: 94%
Inhibition [2]: 97%
Inhibition [3]: 65%

Cc1cccc(NC(=O)Nc2cccc(-c3ccc(-c4nc5cc(C(F)(F)F)ccc5[nH]4)cc3)c2)c1
Inhibition [1]: 100%
Inhibition [2]: 94%
Inhibition [3]: 44%

Cc1cc(N[C@@H](Cc2ccccc2)C(=O)NCCCOC(C)C)nc(NCCc2ccc(F)cc2)n1.O=C(O)C(F)(F)F
Inhibition [1]: 100%
Inhibition [2]: 36%
Inhibition [3]: 15%

O=C(O)C(F)(F)F.c1ccc2[nH]c(-c3ccc(-c4ccc(CN5CCN(CCN6CCOCC6)CC5)cc4)s3)nc2c1
Inhibition [1]: 100%
Inhibition [2]: 100%
Inhibition [3]: 39%

CC(C)(C)c1cc(C(=O)N2CCN(c3cnccn3)CC2)n(Cc2ccccc2)n1
Inhibition [1]: 92%
Inhibition [2]: 33%
Inhibition [3]: 0%

CN(C)c1cc(C(=O)N[C@@H](Cc2ccccc2)[C@H](O)CNC2CCCCC2)cc2[nH]ccc12.O=CO
Inhibition [1]: 98%
Inhibition [2]: 97%
Inhibition [3]: 10%

COc1nc2c(CCN3CC[C@H](NCc4ccc5c(c4)NC(=O)CO5)[C@H](O)C3)c(Cl)cnc2cc1F.Cl
Inhibition [1]: 90%
Inhibition [2]: 22%
Inhibition [3]: 21%

Brc1cc(CNCCCNc2nc3ccccc3[nH]2)sc1Br.Cl
Inhibition [1]: 100%
Inhibition [2]: 21%
Inhibition [3]: 10%

COc1cccc(CNC[C@@H](O)[C@H](Cc2ccccc2)NC(=O)c2cc(OC(C)C)cc(N3CCCCS3(=O)=O)c2)c1.Cl
Inhibition [1]: 95%
Inhibition [2]: 49%
Inhibition [3]: 8%

CCCCCCCC/C=C\CCCCCCCC(=O)NCc1ccc(O)c(OC)c1 [OLVANIL]
Inhibition [1]: 96%
Inhibition [2]: 93%
Inhibition [3]: 0%

O=C(NC1CCN(CC2(c3ccccc3F)CCCC2)CC1)c1cc[nH]n1
Inhibition [1]: 93%
Inhibition [2]: 91%
Inhibition [3]: 0%

O=C(Nc1ccc(-c2cccc(-c3nc4cc(F)ccc4[nH]3)c2)cc1)Nc1ccsc1
Inhibition [1]: 100%
Inhibition [2]: 51%
Inhibition [3]: 34%

Cc1cccc(-n2c(Nc3ccc(C)c(Cl)c3)nc3ccc(S(=O)(=O)NC(C)C(C)C)cc32)c1 (stereo not given)
Inhibition [1]: 97%
Inhibition [2]: 97%
Inhibition [3]: 0%

O=C(Nc1cccc(C(F)(F)F)c1)Nc1ccc(F)c([N+](=O)[O-])c1
Inhibition [1]: 100%
Inhibition [2]: 100%
Inhibition [3]: 43%

CCOc1cc(C(=O)NCCc2ccc(Cl)c(Cl)c2)ccc1-c1nc2cc(Cl)ccc2[nH]1
Inhibition [1]: 100%
Inhibition [2]: 47%
Inhibition [3]: 9%

COc1ccc2ncc(F)c([C@@H](O)CN3CCC(NCc4cc(C#N)c5c(c4)CCO5)CC3)c2n1
Inhibition [1]: 92%
Inhibition [2]: 50%
Inhibition [3]: 15%

O=C(O)C(F)(F)F.O=S(=O)(NC1CCN(c2ccnc3cc(Cl)ccc23)C1)c1cccs1 (stereo not given)
Inhibition [1]: 100%
Inhibition [2]: 76%
Inhibition [3]: 6%

Cc1[nH]c(C)c(-c2ccc(Nc3ccc(C(F)(F)F)cn3)cc2)c(=O)c1Br
Inhibition [1]: 99%
Inhibition [2]: 98%
Inhibition [3]: 30%

O=C(Nc1ccc(-c2nc3ccccc3[nH]2)cc1)c1cccc([N+](=O)[O-])c1
Inhibition [1]: 100%
Inhibition [2]: 56%
Inhibition [3]: 45%

CCC(C)c1ccc(NC(=O)Nc2ccc(Cn3ncc(N4CCCNCC4)c(Cl)c3=O)cc2)cc1.O=C(O)C(F)(F)F (stereo not given)
Inhibition [1]: 83%
Inhibition [2]: 31%
Inhibition [3]: 0%

O=C(O)C(F)(F)F.c1cc(CN2CCCCC2)cc(-c2cccc(-c3nc4ccccc4[nH]3)c2)c1
Inhibition [1]: 100%
Inhibition [2]: 37%
Inhibition [3]: 39%

CC(C)(C)NCC(O)COc1ccc(Cl)cc1C1=NNC(=O)CC1.Cl (stereo not given)
Inhibition [1]: 96%
Inhibition [2]: 0%
Inhibition [3]: 6%

CCc1cn(CC(=O)N(CCOc2ccc(-c3ccc(C(F)(F)F)cc3)cc2)CCN(CC)CC)c(SCc2ccc(F)cc2)nc1=O
Inhibition [1]: 95%
Inhibition [2]: 29%
Inhibition [3]: 46%

O=C(O)C(F)(F)F.OCCN1CCN(Cc2ccc(-c3cccc(-c4nc5cc(F)ccc5[nH]4)c3)cc2)CC1
Inhibition [1]: 100%
Inhibition [2]: 61%
Inhibition [3]: 21%

O=C1NC(C(=O)Nc2ccccc2)C(c2ccccc2)S1 (stereo not given)
Inhibition [1]: 95%
Inhibition [2]: 99%
Inhibition [3]: 0%

Cc1cccc2nc(-c3ccc(-c4cccc(CN5CCN(CCO)CC5)c4)cc3)[nH]c12.O=C(O)C(F)(F)F
Inhibition [1]: 100%
Inhibition [2]: 55%
Inhibition [3]: 20%

CCC[C@@H]([C@@H](CC1CCCCC1)C(=O)N[C@H](C(=O)Nc1nccs1)C(C)(C)SCCNC(=O)OCc1ccccn1)N(O)C=O
Inhibition [1]: 99%
Inhibition [2]: 96%
Inhibition [3]: 17%

O=C(O)/C=C/c1cccc(F)c1F
Inhibition [1]: 96%
Inhibition [2]: 1%
Inhibition [3]: 58%

CCCCCC(C)N/C(=N/c1ccccc1Br)Nc1ccc(C#N)cc1O (stereo not given)
Inhibition [1]: 98%
Inhibition [2]: 95%
Inhibition [3]: 2%

CCN(CC)S(=O)(=O)c1ccc(C=CC(=O)Nc2cc(Cl)ccc2N2CCOCC2)cc1
Inhibition [1]: 90%
Inhibition [2]: 65%
Inhibition [3]: 3%

Nc1nccc2ccc(-c3cccc4ncccc34)cc12.O=C(O)C(F)(F)F
Inhibition [1]: 98%
Inhibition [2]: 94%
Inhibition [3]: 40%

CCc1cn2c3c(cc(C(=O)N[C@@H](Cc4cc(F)cc(F)c4)[C@H](O)CNC4CCOCC4)cc13)N(C)S(=O)(=O)CC2.O=CO
Inhibition [1]: 98%
Inhibition [2]: 98%
Inhibition [3]: 1%

CN1CCN(c2ccnc3ccc(NC(=O)Nc4cccc5ccccc45)cc23)CC1
Inhibition [1]: 100%
Inhibition [2]: 96%
Inhibition [3]: 0%

COc1ccc(-c2cnc3ccc(NCc4ccc(F)cc4)nn23)cc1OC
Inhibition [1]: 97%
Inhibition [2]: 99%
Inhibition [3]: 35%

Cl.O=C(Nc1ccccc1Br)N[C@@H]1CCN(c2ccnc3ccccc23)C1
Inhibition [1]: 91%
Inhibition [2]: 90%
Inhibition [3]: 25%

COc1ccc(Cn2c(Nc3cccc(C(F)(F)F)c3)nc3cc(C(=O)NCCN4CCCC4)cnc32)cc1Cl
Inhibition [1]: 97%
Inhibition [2]: 31%
Inhibition [3]: 10%

CCC(ON1C(N)=NC(N)=NC1(C)C)c1ccccc1 (stereo not given)
Inhibition [1]: 96%
Inhibition [2]: 0%
Inhibition [3]: 61%

O=C(Cc1c[nH]cn1)Nc1cccc(-c2ccc(-c3nc4cc(C(F)(F)F)ccc4[nH]3)s2)c1
Inhibition [1]: 100%
Inhibition [2]: 99%
Inhibition [3]: 5%

CN1CCN(CC(=O)Nc2cccc(-c3cccc(-c4nc5ccccc5[nH]4)c3)c2)CC1
Inhibition [1]: 90%
Inhibition [2]: 27%
Inhibition [3]: 11%

N#Cc1ccc(-c2ccc(C(=O)NCCCCN3CCC(c4ccc5c(c4OCc4ccccn4)CCCC5)CC3)cc2)cc1
Inhibition [1]: 96%
Inhibition [2]: 39%
Inhibition [3]: 37%
